PubChem BioAssay (EPA / NIEHS)
Some compounds were tested as several samples or in several runs, with calls that do not always agree. Active and inactive are the calls of the source. How the source made its calls: active means hit-call score of the fitted dose curve at least 0.9, where 1 is the maximum; inactive means score below 0.9.

Each compound was assayed on CD40, CD40 (gene 958) (assay: BSK_SAg_CD40: BioMAP Diversity Plus: SAg Assay for CD40 Biomarker Activity (AID 2283088)). Settings: primary human HUVEC with PBMC; actives raise or lower the signal.
Protocol: BSK_SAg is a cell-based, multiplexed-readout assay that uses umbilical vein endothelium and peripheral blood mononuclear cells, a human vascular primary cell co-culture, with measurements taken at 24 hours after chemical dosing in a 96-well plate.BSK_SAg_CD40 is one of 10 assay component(s) measured or calculated from the BSK_SAg assay. It is designed to make measurements of enzyme-linked immunosorbent assay, a form of binding reporter, as detected with fluorescence intensity signals by Enzyme-linked immunosorbent assay technology.Data from the assay component BSK_SAg_CD40 was analyzed into 1 assay endpoint. This assay endpoint, BSK_SAg_CD40, was analyzed with bidirectional fitting relative to DMSO as the negative control and baseline of activity. Using a type of binding reporter, gain or loss-of-signal activity can be used to understand changes in the signaling as they relate to the gene CD40. Furthermore, this assay endpoint can be referred to as a primary readout, because this assay has produced multiple assay endpoints where this one serves a signaling function. To generalize the intended target to other relatable targets, this assay endpoint is annotated to the cytokine intended target family, where the subfamily is inflammatory factor.
The levels of cell surface (or secreted, indicated by the prefix "s") biomarker endpoints were measured by ELISA. Overt cytotoxicity to cells in confluent adherent cultures (all systems other than the BT system) was assessed by measuring total protein levels using sulforhodamine B (SRB) staining in parallel cultures at the time of biomarker measurements, indicated as SRB endpoints. For proliferation assays for adherent cell types, individual cell types are cultured at sub-confluence and relative cell numbers quantified by SRB staining at time points optimized for each system (48 h: 3C and CASM3C systems; 72 h: BT and HDF3CGF systems; 96 h: SAg system). SRB was performed by staining cells with 0.1% SRB after fixation with 10% TCA and reading wells at 560 nm.Viability and proliferation of PBMC (T cells) was quantified by Alamar Blue reduction for the SAg and BT systems. For PBMC viability (referred to as PBMC Cytotoxicity within the assay endpoint names), cells were plated (75,000/well in a 96-well plate) and then chemical samples added for 1 h before addition of activators, SEB and TSST-1 (20 ng/mL final concentration each). Cells were incubated for 90 h. Then, Alamar Blue (20 uL/well) (Invitrogen, Cat DAL1100) was added for 6 h, and the plates were read with a fluorescence microplate reader at 546/580 nm (excitation/emission). For PBMC proliferation, cells were plated and activated as above but incubated for only 16 h prior to addition of Alamar Blue. Plates were read after 6 h.

outcome, inactive:
C=C(C)C(=O)OCC(CC)(COC(=O)C(=C)C)COC(=O)C(=C)C
C[C@@H]1CCN(C(=O)[C@H](CCCN=C(N)N)NS(=O)(=O)c2cccc3c2NC[C@H](C)C3)[C@@H](C(=O)O)C1
CC(CN=Cc1ccccc1O)N=Cc1ccccc1O (stereo not given)
CC(C=O)Cc1ccc(C(C)(C)C)cc1 (stereo not given)
CSCCC=O
CCCCOC(=O)CCCCCCCC(=O)OCCCC
CC(C)(N=C=O)c1cccc(C(C)(C)N=C=O)c1
Cc1cc(CCC(=O)OCCOCCOCCOC(=O)CCc2cc(C)c(O)c(C(C)(C)C)c2)cc(C(C)(C)C)c1O
CC1(C)C2=CCCC(C)(C)[C@]23CC[C@H]1C3
c1ccc2cc(Nc3ccc(Nc4ccc5ccccc5c4)cc3)ccc2c1
CC1(C)CCC[C@]2(C)[C@H]3CCO[C@]3(C)CC[C@@H]12
CS(=O)(=O)c1ccc(C2=C(c3ccccc3)C(=O)OC2)cc1
COc1ccc(CCN2CCC(Nc3nc4ccccc4n3Cc3ccc(F)cc3)CC2)cc1
CN(C)C(=O)Nc1ccc(Oc2ccc(Cl)cc2)cc1
CCCCCCC(CO)CCCC (stereo not given)
CN(C)C(=S)SC(=S)N(C)C
C=C(C)C(=O)OCCOCCOCCOCCOC(=O)C(=C)C
CCN(CC)C(=O)N(CC)CC
CN(c1nccc(=O)[nH]1)C1CCN(c2nc3ccccc3n2Cc2ccc(F)cc2)CC1
C=C(C)C(=O)OCCOCCOCCOC(=O)C(=C)C
C1=CC2C3C=CC(C3)C2C1 (stereo not given)
O=C(Nc1ccc2c(O)c(N=Nc3ccc(N=Nc4ccc(S(=O)(=O)O)cc4)cc3)c(S(=O)(=O)O)cc2c1)c1ccccc1
CC=Cc1ccc(OCC)c(O)c1
C=C(C)[C@H]1CC=C(C)C(=O)C1
CCCCCC(C=O)=Cc1ccccc1
C=CC(C)(O)CCC=C(C)C (stereo not given)
O=CN1CCOCC1
IC(I)I
O=C1OC[C@H](Cc2cccc(O)c2)[C@H]1Cc1cccc(O)c1
O=C1c2ccccc2C(=O)c2c(O)ccc(O)c21
CCOC(=O)C(C#N)=C(c1ccccc1)c1ccccc1

AC50, active:
c1ccc(CCc2ccccc2)cc1 30.9 µM
Clc1cc(Cl)c(-c2c(Cl)c(Cl)cc(Cl)c2Cl)cc1Cl 16.3 µM
CCC(C)c1cc([N+](=O)[O-])cc([N+](=O)[O-])c1OC(=O)OC(C)C (stereo not given) 9.34 µM
CC1(C)CCC[C@]2(C)[C@H]3CCO[C@]3(C)CC[C@@H]12 36.6 µM
Oc1c(Cl)cc(Cl)c(Cl)c1Cc1c(O)c(Cl)cc(Cl)c1Cl 7.61 µM
CCCCN(CCCC)C(=O)N(CCCC)CCCC 20 µM
CC(=O)C1(C)CC2=C(CCCC2(C)C)CC1C (stereo not given) 15.2 µM
O=C1OC2(c3ccccc31)c1ccc(O)c(Br)c1Oc1c2ccc(O)c1Br 28.8 µM
COc1ccc(OC)c(N=Nc2c(O)ccc3ccccc23)c1 3.97 µM
